Where “and” joins values, the source holds several entries; their conditions need not be identical. Identical values can stand only once. The campaign covered roughly 5,500 compounds. About 2,000 (36%) were called active. About 18% were inconclusive and are not listed. No stated cut-off is given here; in the data, active means normalized growth mostly below about 0.91 (no sharp cut-off); inconclusive means no clear call, values can overlap the other calls; inactive means mostly above about 0.92. This is one part of the list.
Assay: chemical genetic growth profiling, strain panel (AID 1159580);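 further: tested at 20 µM; growth read once vehicle control cultures reached saturation at 30 °C; 1 = growth at the plate median or of vehicle wells; lower values mean less growth of the strain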
Conditions: S. cerevisiae deletion strains, growth OD
[1] = locus YAL013W, strain DEP1, hits give low values
[2] = locus YBR229C, strain ROT2, hits give low values
[3] = locus YDL101C, strain DUN1, hits give low values
[4] = locus YDR150W, strain NUM1, hits give low values
[5] = locus YEL061C, strain CIN8, hits give low values
[6] = locus YHR030C, strain SLT2, hits give low values
[7] = locus YJL187C, strain SWE1, hits give low values
[8] = locus YJR043C, strain POL32, hits give low values
[9] = locus YJR075W, strain HOC1, hits give low values
[10] = locus YLR039C, strain RIC1, hits give low values
[11] = locus YLR262C, strain YPT6, hits give low values
[12] = locus YMR263W, strain SAP30, hits give low values

Measured: normalized growth

Cc1ccc2c(c1)N(CCO)C(C)(C)CC2C (centres undefined)
inactive: [1] 1 | [2] 0.997 | [3] 0.97 | [4] 0.909 | [5] 1.03 | locus YGR078C, strain PAC10, hits give low values 0.986 | [6] 0.982 | locus YHR087W, strain rtc3, hits give low values 0.961 | [7] 1 | [8] 0.98 | [9] 0.975 | [10] 0.969 | locus YLR058C, strain SHM2 (second series), hits give low values 0.988 | locus YLR085C, strain ARP6, hits give low values 1.03 | [11] 0.955 | locus YML094W, strain GIM5, hits give low values 0.993 | locus YMR219W, strain ESC1, hits give low values 0.987 | [12] 0.997 | locus YNL153C, strain GIM3, hits give low values 1 | locus YNL298W, strain CLA4 (second series), hits give low values 1.04 | locus YNL322C, strain KRE1, hits give low values 1 | locus YNR030W, strain Alg12, hits give low values 0.986 | locus YOL006C, strain TOP1, hits give low values 1.02 | locus YPL055C, strain LGE1, hits give low values 0.962 | locus YPL241C, strain CIN2, hits give low values 0.998 | locus YPR135W, strain CTF4, hits give low values 0.953

COc1cc(OC)c(OC)cc1C=O
inactive: [1] 0.991 | locus YAL021C, strain ccr4, hits give low values 1.01 | locus YAL026C, strain drs2, hits give low values 1 | locus YAL030W, strain snc1, hits give low values 0.998 | locus YBL061C, strain skt5, hits give low values 0.991 | locus YBR009C, strain hhf1, hits give low values 0.993 | locus YBR021W, strain FUR4, hits give low values 1.03 | locus YBR023C, strain chs3, hits give low values 0.991 | locus YBR171W, strain sec66, hits give low values 0.991 | [2] 1.01 | locus YBR231C, strain swc5, hits give low values 0.998 | locus YBR279W, strain paf1, hits give low values 0.997 | locus YCL011C, strain gbp2, hits give low values 1 | locus YCL016C, strain dcc1, hits give low values 0.995 | locus YCL029C, strain bik1, hits give low values 0.972 | locus YCL061C, strain MRC1, hits give low values 0.996 | locus YCL069W, strain vba3, hits give low values 0.999 | locus YCR088W, strain abp1, hits give low values 0.999 | locus YDL005C, strain med2, hits give low values 0.985 | locus YDL035C, strain GPR1, hits give low values 1.01 | locus YDL040C, strain nat1, hits give low values 0.998 | locus YDL074C, strain BRE1, hits give low values 1 | [3] 1.02 | locus YDL185W, strain tfp1, hits give low values 0.94 | locus YDL192W, strain arf1, hits give low values 0.997 | locus YDR001C, strain nth1, hits give low values 0.999 | locus YDR069C, strain doa4, hits give low values 0.991 | locus YDR101C, strain arx1, hits give low values 0.989 | locus YDR137W, strain rgp1, hits give low values 0.973 | [4] 0.991 | locus YDR159W, strain sac3, hits give low values 1 | locus YDR162C, strain NBP2, hits give low values 1.06 | locus YDR195W, strain ref2 1.01 | locus YDR297W, strain sur2, hits give low values 0.989 | locus YDR318W, strain mcm21, hits give low values 0.994 | locus YDR334W, strain swr1, hits give low values 0.987 | locus YDR335W, strain msn5, hits give low values 1 | locus YDR388W, hits give low values 0.988 | locus YDR392W, strain spt3, hits give low values 0.999 | locus YDR502C, strain sam2, hits give low values 0.995 | locus YEL003W, strain gim4, hits give low values 0.999 | locus YEL037C, strain rad23, hits give low values 1 | locus YEL061C, strain CIN8 (second series), hits give low values 1 | [5] 1.01 | locus YER015W, strain faa2, hits give low values 0.997 | locus YER016W, strain bim1, hits give low values 0.994 | locus YER110C, hits give low values 0.968 | locus YER111C, strain swi4, hits give low values 1 | locus YER155C, strain BEM2 (second series), hits give low values 1 | locus YER155C, strain BEM2, hits give low values 0.991 | locus YER167W, strain BCK2, hits give low values 1.02 | locus YFR010W, strain ubp6, hits give low values 0.999 | locus YGL078C, strain dbp3, hits give low values 0.986 | locus YGL086W, strain mad1, hits give low values 0.984 | locus YGL167C, strain pmr1, hits give low values 1 | locus YGL173C, strain kem1, hits give low values 0.997 | locus YGL227W, strain vid30, hits give low values 0.992 | locus YGL240W, strain doc1, hits give low values 1.02 | locus YGL248W, strain PDE1, hits give low values 1.06 | locus YGL253W, strain hxk2, hits give low values 0.992 | locus YGR135W, strain pre9, hits give low values 1.03 | locus YGR252W, strain gcn5, hits give low values 1.08 | locus YHR013C, strain ard1, hits give low values 1.02 | locus YHR027C, strain rpn1, hits give low values 0.994 | [6] 0.994 and 0.979 | locus YHR079C, strain IRE1 (second series), hits give low values 0.987 | locus YHR079C, strain IRE1, hits give low values 0.996 | locus YHR094C, strain hxt1, hits give low values 1 | locus YHR129C, strain ARP1, hits give low values 1.02 | locus YHR142W, strain chs7, hits give low values 0.998 | locus YHR200W, strain rpn10, hits give low values 0.978 | locus YIL066C, strain RNR3, hits give low values 1.04 | locus YIL073C, strain SPO22, hits give low values 0.955 | locus YIL125W, strain kgd1, hits give low values 0.998 | locus YIR030C, strain dcg1, hits give low values 0.99 | locus YJL092W, strain hpr5, hits give low values 0.995 | locus YJL095W, strain BCK1 (second series), hits give low values 0.99 | locus YJL095W, strain BCK1, hits give low values 1.09 and 0.989 | locus YJL115W, strain asf1, hits give low values 1 | locus YJL129C, strain trk1, hits give low values 1 | locus YJL134W, strain LCB3, hits give low values 0.987 | locus YJL154C, strain vps35, hits give low values 0.995 | locus YJL164C, strain tpk1, hits give low values 1 | locus YJL166W, strain qcr8, hits give low values 1.01 | locus YJL168C, strain set2, hits give low values 0.991 | locus YJL187C, strain SWE1 (second series), hits give low values 1.04 | [7] 0.991 | [8] 0.986 | locus YJR066W, strain TOR1, hits give low values 0.916 | [9] 1.01 | locus YKL009W, strain mrt4, hits give low values 0.972 | locus YKL068W, hits give low values 0.985 | locus YKL085W, strain MDH1 (second series), hits give low values 0.988 | locus YKL085W, strain MDH1, hits give low values 0.988 | locus YKL160W, strain elf1, hits give low values 1 | locus YKR001C, strain vps1, hits give low values 1.02 | locus YKR026C, strain gcn3, hits give low values 0.994 | locus YKR091W, strain srl3, hits give low values 0.997 | locus YLL001W, strain dnm1, hits give low values 1.01 | locus YLL026W, hits give low values 0.99 | locus YLL041C, strain sdh2, hits give low values 0.996 | locus YLR027C, strain aat2, hits give low values 1.01 | [10] 0.989 | locus YLR058C, strain SHM2, hits give low values 1.03 | locus YLR102C, strain apc9, hits give low values 0.971 | locus YLR113W, strain HOG1, hits give low values 1.01 | locus YLR221C, strain rsa3, hits give low values 0.992 | locus YLR258W, strain gsy2, hits give low values 1 | locus YLR262C, strain YPT6 (second series), hits give low values 0.985 | [11] 1.02 | locus YLR268W, strain sec22, hits give low values 0.97 | locus YLR320W, strain mms22, hits give low values 0.995 | locus YLR330W, strain CHS5, hits give low values 1.01 | locus YLR342W, strain FKS1 (second series), hits give low values 1.05 | locus YLR342W, strain FKS1, hits give low values 0.997 | locus YLR357W, strain rsc2, hits give low values 0.957 | locus YLR370C, strain arc18, hits give low values 0.997 | locus YLR371W, strain rom2, hits give low values 0.993 | locus YLR384C, strain iki3, hits give low values 1.01 | locus YLR418C, strain cdc73, hits give low values 1.02 | locus YML016C, strain PPZ1, hits give low values 1.01 | locus YML032C, strain rad52, hits give low values 1.04 | locus YML120C, strain ndi1, hits give low values 0.999 | locus YML124C, strain tub3, hits give low values 0.984 | locus YMR058W, strain fet3, hits give low values 1 | locus YMR078C, strain ctf18, hits give low values 0.982 | locus YMR125W, strain sto1, hits give low values 0.991 | locus YMR129W, hits give low values 0.989 | locus YMR205C, strain PFK2, hits give low values 1 | locus YMR223W, strain ubp8, hits give low values 1 | locus YMR231W, strain pep5, hits give low values 0.989 | [12] 1.01 | locus YMR307W, strain GAS1, hits give low values 1.09 | locus YNL067W, strain RPL9B, hits give low values 1.04 | locus YNL071W, strain lat1, hits give low values 1 | locus YNL183C, strain NPR1, hits give low values 0.946 | locus YNL209W, strain ssb2, hits give low values 0.996 | locus YNL233W, strain BNI4, hits give low values 1.06 | locus YNL248C, strain rpa49, hits give low values 1 | locus YNL250W, strain rad50, hits give low values 0.964 | locus YNL271C, strain bni1, hits give low values 0.982 | locus YNL298W, strain CLA4, hits give low values 0.987 | locus YNL307C, strain MCK1, hits give low values 0.999 | locus YNL322C, strain KRE1 (second series), hits give low values 1 | locus YNR049C, strain mso1, hits give low values 0.992 | locus YNR052C, strain pop2, hits give low values 0.995 | locus YOL012C, strain htz1 2.03 | locus YOL147C, strain pex11, hits give low values 1 | locus YOR001W, strain rrp6, hits give low values 0.998 | locus YOR061W, strain CKA2, hits give low values 1.01 | locus YOR069W, strain VPS5, hits give low values 0.989 | locus YOR070C, strain gyp1, hits give low values 0.979 | locus YOR080W, strain dia2, hits give low values 0.987 | locus YOR083W, strain WHI5, hits give low values 1 | locus YOR106W, strain vam3, hits give low values 1.01 | locus YOR136W, strain idh2, hits give low values 0.981 | locus YOR144C, strain elg1, hits give low values 1 | locus YOR184W, strain ser1, hits give low values 0.993 | locus YOR231W, strain MKK1, hits give low values 1 | locus YOR265W, strain rbl2, hits give low values 0.993 | locus YOR270C, strain vph1, hits give low values 1.01 | locus YOR290C, strain snf2, hits give low values 1 | locus YOR316C, strain cot1, hits give low values 0.99 | locus YPL051W, strain arl3, hits give low values 0.992 | locus YPL078C, strain atp4, hits give low values 1 | locus YPL106C, strain sse1, hits give low values 0.958 | locus YPL240C, strain hsp82, hits give low values 0.992 | locus YPL256C, strain CLN2, hits give low values 0.976 | locus YPR119W, strain clb2, hits give low values 0.974 | locus YPR141C, strain kar3, hits give low values 0.975 | locus YPR163C, strain tif3, hits give low values 0.981 | locus YPR167C, strain met16, hits give low values 0.971 | strain wtn01, hits give low values 0.978

From PubChem BioAssay AID1159580 (chemical genetic matrix, 2015)
